Test results from article PMC7862700, “An all-to-all approach to the identification of sequence-specific readers for epigenetic DNA modifications on cytosine”.

Key:
Test in all cases: DAPPL (digital affinity profiling via proximity ligation, sequencing); 10 mM Tris-HCl pH 7.5, 50 mM NaCl, 1 mM DTT, 4% glycerol, room temperature, 30 min; GST-TFs on glutathione beads, 16-mer random dsDNA library, 0.1% formaldehyde crosslink after washing; high values mean tight binding
Conditions in all cases: protein: recombinant; tags: N-terminal GST; dsDNA, one strand shown
FLI1 = target: T1, FLI1 (Homo sapiens, UniProt Q01543 1-452)
T1 sequence: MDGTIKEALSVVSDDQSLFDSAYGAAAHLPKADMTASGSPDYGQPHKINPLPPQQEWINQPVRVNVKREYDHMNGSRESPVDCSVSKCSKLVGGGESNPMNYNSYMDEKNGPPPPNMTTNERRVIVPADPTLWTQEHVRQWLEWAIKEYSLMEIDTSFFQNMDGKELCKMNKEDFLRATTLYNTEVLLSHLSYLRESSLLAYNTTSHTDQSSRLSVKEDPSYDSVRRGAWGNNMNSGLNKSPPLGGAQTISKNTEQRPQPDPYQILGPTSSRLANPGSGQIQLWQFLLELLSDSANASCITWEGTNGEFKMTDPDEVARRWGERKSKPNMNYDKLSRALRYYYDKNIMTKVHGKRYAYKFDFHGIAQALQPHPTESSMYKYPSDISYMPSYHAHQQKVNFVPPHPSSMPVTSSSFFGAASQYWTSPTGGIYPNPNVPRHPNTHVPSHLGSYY
Outline: (§1)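 Human transcription factors were made in yeast as GST fusions, captured on glutathione beads and barcoded with DNA. With a tag-only sample included, the pool was incubated with 200 nmole of a random double-stranded 16-mer DNA library in Tris/NaCl/DTT/glycerol buffer at room temperature for 30 min, then crosslinked with 0.1% formaldehyde after washing, ligated by proximity, amplified and sequenced. For binding signal, each hexamer's read frequency for a factor is divided by its frequency for the tag-only sample.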

ELK1 = target: T2, ELK1 (Homo sapiens, UniProt P19419 1-428)
T2 sequence: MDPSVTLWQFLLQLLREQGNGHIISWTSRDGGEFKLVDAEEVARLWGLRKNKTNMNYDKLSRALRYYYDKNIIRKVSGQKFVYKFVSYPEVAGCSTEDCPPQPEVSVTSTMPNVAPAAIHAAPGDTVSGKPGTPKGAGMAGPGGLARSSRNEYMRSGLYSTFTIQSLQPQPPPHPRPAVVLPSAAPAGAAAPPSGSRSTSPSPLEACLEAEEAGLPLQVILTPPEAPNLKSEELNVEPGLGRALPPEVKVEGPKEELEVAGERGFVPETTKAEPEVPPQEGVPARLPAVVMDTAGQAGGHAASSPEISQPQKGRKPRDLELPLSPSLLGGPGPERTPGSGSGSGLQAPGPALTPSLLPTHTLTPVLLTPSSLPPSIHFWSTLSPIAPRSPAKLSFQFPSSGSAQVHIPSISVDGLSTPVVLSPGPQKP
Outline: as §1

GABPA = target: T3, GABPA (Homo sapiens, UniProt Q06546 1-454)
T3 sequence: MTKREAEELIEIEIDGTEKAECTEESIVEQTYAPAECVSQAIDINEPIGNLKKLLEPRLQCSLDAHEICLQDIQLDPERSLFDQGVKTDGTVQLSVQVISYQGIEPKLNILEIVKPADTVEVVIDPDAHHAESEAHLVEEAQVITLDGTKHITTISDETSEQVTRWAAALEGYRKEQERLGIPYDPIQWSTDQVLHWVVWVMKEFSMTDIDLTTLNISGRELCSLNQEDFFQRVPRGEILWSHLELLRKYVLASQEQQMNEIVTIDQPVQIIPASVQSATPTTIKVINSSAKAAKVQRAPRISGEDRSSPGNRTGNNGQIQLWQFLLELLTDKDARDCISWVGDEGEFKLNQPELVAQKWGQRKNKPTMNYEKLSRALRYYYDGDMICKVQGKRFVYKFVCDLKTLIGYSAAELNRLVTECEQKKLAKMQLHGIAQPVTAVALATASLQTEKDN
Outline: as §1

ERG = target: T4, ERG (Homo sapiens, UniProt P11308 1-479)
T4 sequence: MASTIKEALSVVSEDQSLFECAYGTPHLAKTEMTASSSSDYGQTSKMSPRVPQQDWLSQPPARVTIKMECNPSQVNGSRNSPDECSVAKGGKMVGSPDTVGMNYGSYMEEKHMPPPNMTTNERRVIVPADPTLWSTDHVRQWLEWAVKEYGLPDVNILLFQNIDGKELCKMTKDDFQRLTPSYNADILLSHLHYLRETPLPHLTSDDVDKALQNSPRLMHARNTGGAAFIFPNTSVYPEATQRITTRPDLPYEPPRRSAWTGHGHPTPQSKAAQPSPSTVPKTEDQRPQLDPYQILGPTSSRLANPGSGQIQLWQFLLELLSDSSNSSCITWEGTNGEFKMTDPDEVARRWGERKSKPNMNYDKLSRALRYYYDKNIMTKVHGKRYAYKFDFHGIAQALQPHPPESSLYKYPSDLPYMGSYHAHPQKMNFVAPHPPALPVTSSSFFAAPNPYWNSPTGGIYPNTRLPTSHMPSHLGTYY
Outline: as §1

ELF1 = ELF1 (Homo sapiens, UniProt P32519 1-619)
Chain of ELF1 (P32519 whole entry): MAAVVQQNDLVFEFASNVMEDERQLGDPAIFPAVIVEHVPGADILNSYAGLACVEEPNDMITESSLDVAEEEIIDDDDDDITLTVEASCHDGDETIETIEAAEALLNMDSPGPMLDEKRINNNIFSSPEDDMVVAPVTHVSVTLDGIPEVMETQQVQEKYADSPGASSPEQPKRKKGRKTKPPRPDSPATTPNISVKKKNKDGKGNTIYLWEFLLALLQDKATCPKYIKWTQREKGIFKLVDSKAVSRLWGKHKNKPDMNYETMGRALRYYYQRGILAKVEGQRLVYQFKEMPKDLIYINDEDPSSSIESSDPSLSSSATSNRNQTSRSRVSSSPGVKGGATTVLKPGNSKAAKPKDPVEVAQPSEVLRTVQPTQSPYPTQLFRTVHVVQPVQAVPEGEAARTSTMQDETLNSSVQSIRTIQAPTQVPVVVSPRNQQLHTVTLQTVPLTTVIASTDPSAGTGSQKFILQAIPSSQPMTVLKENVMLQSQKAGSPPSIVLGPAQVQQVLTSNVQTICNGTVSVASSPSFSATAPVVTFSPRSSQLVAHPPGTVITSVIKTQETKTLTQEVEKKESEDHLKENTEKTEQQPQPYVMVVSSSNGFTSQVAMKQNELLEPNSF
Outline: as §1

EHF = target: T5, EHF (Homo sapiens, UniProt Q9NZC4 1-300)
T5 sequence: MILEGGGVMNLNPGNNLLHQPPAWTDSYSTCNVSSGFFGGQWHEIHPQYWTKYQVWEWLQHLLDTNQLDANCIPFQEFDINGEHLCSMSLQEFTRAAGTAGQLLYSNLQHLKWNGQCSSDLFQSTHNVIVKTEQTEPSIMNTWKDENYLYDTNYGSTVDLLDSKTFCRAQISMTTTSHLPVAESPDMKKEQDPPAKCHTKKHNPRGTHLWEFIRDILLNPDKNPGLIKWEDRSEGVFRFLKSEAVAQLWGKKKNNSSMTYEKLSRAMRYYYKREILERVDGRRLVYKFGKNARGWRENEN
Outline: as §1

SPI1 = SPI1 (Homo sapiens, UniProt P17947 1-270)
Outline: as §1

SPIB = SPIB (Homo sapiens, UniProt Q01892 1-262)
Chain of SPIB (Q01892 whole entry): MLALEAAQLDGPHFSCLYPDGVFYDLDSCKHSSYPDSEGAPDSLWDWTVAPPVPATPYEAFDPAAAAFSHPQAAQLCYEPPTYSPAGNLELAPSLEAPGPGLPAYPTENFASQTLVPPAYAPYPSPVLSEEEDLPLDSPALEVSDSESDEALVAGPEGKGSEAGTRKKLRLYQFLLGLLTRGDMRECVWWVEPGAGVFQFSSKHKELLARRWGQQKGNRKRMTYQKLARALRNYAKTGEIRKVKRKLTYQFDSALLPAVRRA
Outline: as §1

ELK3 = target: T6, ELK3 (Homo sapiens, UniProt P41970 1-407)
T6 sequence: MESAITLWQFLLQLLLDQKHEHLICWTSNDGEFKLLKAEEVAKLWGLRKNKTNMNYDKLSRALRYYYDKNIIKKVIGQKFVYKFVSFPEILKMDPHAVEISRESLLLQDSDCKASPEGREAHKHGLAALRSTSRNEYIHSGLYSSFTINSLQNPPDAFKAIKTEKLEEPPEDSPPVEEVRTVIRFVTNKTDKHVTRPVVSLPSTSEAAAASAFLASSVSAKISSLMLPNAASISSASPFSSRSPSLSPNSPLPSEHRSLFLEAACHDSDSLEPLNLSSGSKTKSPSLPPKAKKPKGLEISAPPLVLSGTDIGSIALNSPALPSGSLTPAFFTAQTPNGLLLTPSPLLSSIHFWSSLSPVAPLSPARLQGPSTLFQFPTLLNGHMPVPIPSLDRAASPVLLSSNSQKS
Outline: as §1

FEV = target: T7, FEV (Homo sapiens, UniProt Q99581 1-238)
T7 sequence: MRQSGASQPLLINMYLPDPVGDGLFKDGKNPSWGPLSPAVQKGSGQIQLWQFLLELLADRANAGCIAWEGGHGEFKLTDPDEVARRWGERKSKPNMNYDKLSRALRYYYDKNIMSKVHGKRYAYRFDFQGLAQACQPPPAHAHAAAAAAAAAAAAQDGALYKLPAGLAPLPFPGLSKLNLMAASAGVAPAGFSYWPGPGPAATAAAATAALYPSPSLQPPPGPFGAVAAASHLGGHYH
Outline: as §1

ETV5 = ETV5 (Homo sapiens, UniProt P41161 1-510)
Chain of ETV5 (P41161 whole entry): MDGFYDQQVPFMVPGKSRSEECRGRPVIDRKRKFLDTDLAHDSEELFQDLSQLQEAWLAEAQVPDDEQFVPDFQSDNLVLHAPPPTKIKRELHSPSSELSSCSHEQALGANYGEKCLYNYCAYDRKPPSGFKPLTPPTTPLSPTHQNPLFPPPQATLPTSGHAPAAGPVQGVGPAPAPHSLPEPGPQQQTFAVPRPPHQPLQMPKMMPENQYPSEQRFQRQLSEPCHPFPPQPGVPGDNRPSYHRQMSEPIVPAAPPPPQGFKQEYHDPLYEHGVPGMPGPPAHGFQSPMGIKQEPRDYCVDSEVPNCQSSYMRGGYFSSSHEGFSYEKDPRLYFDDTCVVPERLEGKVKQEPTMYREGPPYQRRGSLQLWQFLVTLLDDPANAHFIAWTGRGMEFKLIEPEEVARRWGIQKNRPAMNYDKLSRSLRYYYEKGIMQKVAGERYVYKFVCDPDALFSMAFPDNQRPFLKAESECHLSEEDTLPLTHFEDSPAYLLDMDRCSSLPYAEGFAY
Outline: as §1

SPIC = target: T8, SPIC (Homo sapiens, UniProt Q8N5J4 1-248)
T8 sequence: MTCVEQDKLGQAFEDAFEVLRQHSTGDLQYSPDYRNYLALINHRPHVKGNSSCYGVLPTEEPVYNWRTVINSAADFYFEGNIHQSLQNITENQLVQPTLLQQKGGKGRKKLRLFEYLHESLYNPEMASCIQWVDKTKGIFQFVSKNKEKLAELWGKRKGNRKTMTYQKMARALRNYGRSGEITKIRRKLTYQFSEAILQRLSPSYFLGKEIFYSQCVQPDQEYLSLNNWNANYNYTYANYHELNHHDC
Outline: as §1

ELF4 = ELF4 (Homo sapiens, UniProt Q99607 1-663)
Chain of ELF4 (Q99607 whole entry): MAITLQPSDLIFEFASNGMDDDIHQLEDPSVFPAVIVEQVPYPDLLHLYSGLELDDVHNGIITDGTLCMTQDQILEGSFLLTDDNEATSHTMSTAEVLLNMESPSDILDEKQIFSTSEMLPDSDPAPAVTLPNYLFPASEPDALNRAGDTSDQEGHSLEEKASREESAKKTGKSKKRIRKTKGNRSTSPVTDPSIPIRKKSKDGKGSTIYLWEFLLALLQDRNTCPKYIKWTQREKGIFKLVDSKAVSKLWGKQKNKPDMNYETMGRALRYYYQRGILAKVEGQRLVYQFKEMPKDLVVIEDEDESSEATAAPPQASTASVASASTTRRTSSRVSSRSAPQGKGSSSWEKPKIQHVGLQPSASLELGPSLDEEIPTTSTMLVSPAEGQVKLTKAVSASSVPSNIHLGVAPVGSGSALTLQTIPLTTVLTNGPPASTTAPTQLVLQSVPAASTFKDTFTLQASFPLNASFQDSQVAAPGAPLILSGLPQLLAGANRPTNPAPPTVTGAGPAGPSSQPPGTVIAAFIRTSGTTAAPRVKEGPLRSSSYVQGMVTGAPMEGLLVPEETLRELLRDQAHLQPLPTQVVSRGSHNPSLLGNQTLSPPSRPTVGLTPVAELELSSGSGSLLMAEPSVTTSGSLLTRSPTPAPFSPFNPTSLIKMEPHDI
Outline: as §1

ELK4 = target: T9, ELK4 (Homo sapiens, UniProt P28324-2 1-405)
T9 sequence: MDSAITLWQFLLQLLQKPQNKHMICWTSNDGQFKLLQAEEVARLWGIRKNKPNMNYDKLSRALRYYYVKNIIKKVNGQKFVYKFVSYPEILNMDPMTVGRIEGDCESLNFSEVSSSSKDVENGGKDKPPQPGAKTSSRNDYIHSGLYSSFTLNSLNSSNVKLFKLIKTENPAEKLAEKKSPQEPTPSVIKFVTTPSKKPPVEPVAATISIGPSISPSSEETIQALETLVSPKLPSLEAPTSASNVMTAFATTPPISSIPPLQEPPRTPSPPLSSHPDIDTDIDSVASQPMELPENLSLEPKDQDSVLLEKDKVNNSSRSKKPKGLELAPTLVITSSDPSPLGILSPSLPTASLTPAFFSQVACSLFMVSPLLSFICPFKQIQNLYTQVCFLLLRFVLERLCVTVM
Outline: as §1

ETV2 = target: T10, ETV2 (Homo sapiens, UniProt O00321 1-342)
T10 sequence: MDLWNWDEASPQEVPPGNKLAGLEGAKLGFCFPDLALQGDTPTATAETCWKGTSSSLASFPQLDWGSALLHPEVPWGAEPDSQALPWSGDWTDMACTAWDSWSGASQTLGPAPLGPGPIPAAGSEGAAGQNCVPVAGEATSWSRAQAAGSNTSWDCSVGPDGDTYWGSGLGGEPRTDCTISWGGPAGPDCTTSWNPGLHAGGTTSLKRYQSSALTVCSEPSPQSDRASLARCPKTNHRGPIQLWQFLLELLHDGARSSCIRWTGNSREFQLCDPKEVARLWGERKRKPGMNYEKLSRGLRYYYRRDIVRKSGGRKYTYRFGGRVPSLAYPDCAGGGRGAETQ
Outline: as §1

ELF3 = target: T11, ELF3 (Homo sapiens, UniProt P78545 1-371)
T11 sequence: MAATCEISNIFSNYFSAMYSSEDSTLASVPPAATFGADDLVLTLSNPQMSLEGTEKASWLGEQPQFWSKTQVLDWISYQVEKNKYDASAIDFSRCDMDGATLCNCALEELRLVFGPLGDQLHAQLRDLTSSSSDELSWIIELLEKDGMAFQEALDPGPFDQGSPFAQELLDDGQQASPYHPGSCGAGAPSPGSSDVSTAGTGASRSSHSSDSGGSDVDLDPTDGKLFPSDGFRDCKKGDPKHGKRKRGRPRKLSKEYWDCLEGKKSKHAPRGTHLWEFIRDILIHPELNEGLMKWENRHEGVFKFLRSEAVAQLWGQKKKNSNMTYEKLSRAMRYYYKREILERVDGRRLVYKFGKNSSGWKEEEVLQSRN
Outline: as §1

ETV1 = ETV1 (Homo sapiens, UniProt P50549 1-477)
Chain of ETV1 (P50549 whole entry): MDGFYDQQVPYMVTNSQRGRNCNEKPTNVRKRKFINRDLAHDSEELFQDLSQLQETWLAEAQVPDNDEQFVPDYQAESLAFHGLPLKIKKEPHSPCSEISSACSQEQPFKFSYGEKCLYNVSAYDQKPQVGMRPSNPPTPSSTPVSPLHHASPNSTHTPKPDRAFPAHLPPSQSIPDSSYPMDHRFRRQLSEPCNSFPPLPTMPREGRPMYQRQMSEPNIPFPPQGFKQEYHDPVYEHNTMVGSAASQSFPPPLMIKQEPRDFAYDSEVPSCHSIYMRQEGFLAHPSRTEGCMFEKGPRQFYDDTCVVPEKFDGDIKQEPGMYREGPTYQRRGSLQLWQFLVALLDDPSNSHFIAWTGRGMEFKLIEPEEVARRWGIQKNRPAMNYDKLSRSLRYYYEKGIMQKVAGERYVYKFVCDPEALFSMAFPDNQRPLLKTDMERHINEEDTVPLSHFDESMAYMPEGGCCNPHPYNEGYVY
Outline: as §1

CRX = CRX (Homo sapiens, UniProt O43186 1-299)
Chain of CRX (O43186 whole entry): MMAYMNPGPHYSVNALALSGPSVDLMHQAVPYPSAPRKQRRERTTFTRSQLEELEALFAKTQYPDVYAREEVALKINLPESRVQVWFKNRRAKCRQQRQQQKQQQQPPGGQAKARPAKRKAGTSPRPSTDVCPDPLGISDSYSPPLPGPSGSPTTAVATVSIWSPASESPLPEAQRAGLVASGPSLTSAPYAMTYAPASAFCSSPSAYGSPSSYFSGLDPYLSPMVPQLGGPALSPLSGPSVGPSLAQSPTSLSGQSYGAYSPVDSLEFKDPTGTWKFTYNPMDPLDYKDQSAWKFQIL
Outline: as §1

Sequence | binding signal (FLI1) | binding signal (ELK1) | binding signal (GABPA) | binding signal (ERG) | binding signal (ELF1) | binding signal (EHF) | binding signal (SPI1) | binding signal (SPIB) | binding signal (ELK3) | binding signal (FEV) | binding signal (ETV5) | binding signal (SPIC) | binding signal (ELF4) | binding signal (ELK4) | binding signal (ETV2) | binding signal (ELF3) | binding signal (ETV1) | binding signal (CRX)
CCGCCG | 1.29 fold enrichment (6-mer frequency, TF over GST control) | 1.4 fold enrichment (6-mer frequency, TF over GST control) | 1.41 fold enrichment (6-mer frequency, TF over GST control) | 1.37 fold enrichment (6-mer frequency, TF over GST control) | 1.26 fold enrichment (6-mer frequency, TF over GST control) | 1.34 fold enrichment (6-mer frequency, TF over GST control) | 1.27 fold enrichment (6-mer frequency, TF over GST control) | 1.16 fold enrichment (6-mer frequency, TF over GST control) | 1.26 fold enrichment (6-mer frequency, TF over GST control) | 1.55 fold enrichment (6-mer frequency, TF over GST control) | 1.25 fold enrichment (6-mer frequency, TF over GST control) | 1.22 fold enrichment (6-mer frequency, TF over GST control) | 1.29 fold enrichment (6-mer frequency, TF over GST control) | 1.27 fold enrichment (6-mer frequency, TF over GST control) | 1.11 fold enrichment (6-mer frequency, TF over GST control) | 1.23 fold enrichment (6-mer frequency, TF over GST control) | 1.25 fold enrichment (6-mer frequency, TF over GST control) | –
GGCTTG | 1.12 fold enrichment (6-mer frequency, TF over GST control) | 1.04 fold enrichment (6-mer frequency, TF over GST control) | 1.04 fold enrichment (6-mer frequency, TF over GST control) | 1.09 fold enrichment (6-mer frequency, TF over GST control) | – | – | 1.02 fold enrichment (6-mer frequency, TF over GST control) | 1.06 fold enrichment (6-mer frequency, TF over GST control) | – | 1.01 fold enrichment (6-mer frequency, TF over GST control) | 1.01 fold enrichment (6-mer frequency, TF over GST control) | 1.12 fold enrichment (6-mer frequency, TF over GST control) | 1.07 fold enrichment (6-mer frequency, TF over GST control) | 1.12 fold enrichment (6-mer frequency, TF over GST control) | 1.01 fold enrichment (6-mer frequency, TF over GST control) | 1.11 fold enrichment (6-mer frequency, TF over GST control) | 1.08 fold enrichment (6-mer frequency, TF over GST control) | 1.06 fold enrichment (6-mer frequency, TF over GST control)
CGCCGC | 1.35 fold enrichment (6-mer frequency, TF over GST control) | 1.1 fold enrichment (6-mer frequency, TF over GST control) | 1.19 fold enrichment (6-mer frequency, TF over GST control) | 1.06 fold enrichment (6-mer frequency, TF over GST control) | 1.14 fold enrichment (6-mer frequency, TF over GST control) | 1.27 fold enrichment (6-mer frequency, TF over GST control) | 1.11 fold enrichment (6-mer frequency, TF over GST control) | 1.11 fold enrichment (6-mer frequency, TF over GST control) | 1.32 fold enrichment (6-mer frequency, TF over GST control) | 1.24 fold enrichment (6-mer frequency, TF over GST control) | 1.13 fold enrichment (6-mer frequency, TF over GST control) | 1.22 fold enrichment (6-mer frequency, TF over GST control) | 1.26 fold enrichment (6-mer frequency, TF over GST control) | 1.05 fold enrichment (6-mer frequency, TF over GST control) | 1.03 fold enrichment (6-mer frequency, TF over GST control) | 1.26 fold enrichment (6-mer frequency, TF over GST control) | 1.29 fold enrichment (6-mer frequency, TF over GST control) | –
